Values joined by “and” are separate entries in the source; they are usually repeats but may differ in a detail not shown here. Identical values can stand only once. Records with an inconclusive call do not appear. A number with no mark means an inactive call. Active and inactive are the calls of the source. Calls follow the shape of the dose curve; as a rule, active = well fitted curve in the direction sought with a large enough effect; inconclusive = small, poorly fitted or top-dose-only effect, or another doubt; inactive = no such curve, though single readings can be large; an effect the other way counts as inactive or inconclusive.
Columns and labels:
[1] = Viability qHTS for spleen associated tyrosine kinase inhibitor (SYKi) naive MV4-11 cells (AID 1963823); also: nearly all actives have a fitted effect of over 40% in size
How it was run: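 qHTS, SYK inhibitor-naive MV4-11; 500 cells/well; 72 hr compound exposure, 37 C; CellTiter-Glo added, 10 min RT; luminescence read.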

[2] = Viability qHTS for spleen associated tyrosine kinase inhibitor (SYKi) drug resistant MV4-11 cells (AID 1963824); also: nearly all actives have a fitted effect of over 35% in size
How it was run: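 SYK-inhibitor-resistant MV4-11 AML cells were seeded at 500 per well onto compound and cultured 72 hours (37 °C, 5% CO2). CellTiter-Glo was then added, and after 10 min at room temperature, luminescence gave viability.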

[3] = Quantitative highthroughput screen to assess conditional lethalithy of NOMO1 cells grown in RPMI1640 with dialyzed fetal bovine serum (RPMI+ds) (AID 1963877); also: nearly all actives have a fitted effect of over 30% in size;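 as to Viability: series mostly up to about 46 µM; 100% = DMSO control wells and 0% = empty wells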
How it was run: (§1)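 Each medium arm—HPLM with 10% dialyzed FBS, or RPMI1640 with 5 mM glucose and 10% untreated or dialyzed FBS—was screened against an 11-point, 3-fold compound titration for 48 h at 37 °C, with CellTiter-Glo luminescence as endpoint.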

[4] = Quantitative highthroughput screen to assess conditional lethalithy of P12 Ichikawa cells grown in Human Plasma-Like Medium with dialyzed fetal bovine serum (HPLM+ds) (AID 1963879); conditions: Potency: viability; also: nearly all actives have a fitted effect of over 35% in size; as to Viability: series mostly up to about 46 µM
How it was run: as §1

[5] = Quantitative highthroughput screen to assess conditional lethalithy of P12 Ichikawa cells grown in RPMI1640 with dialyzed fetal bovine serum (RPMI+ds) (AID 1963880); conditions: Potency: P12-Ichikawa viability; also: nearly all actives have a fitted effect of over 35% in size;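 as to Viability: 100% = DMSO wells and 0% = empty wells on each plate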
How it was run: as §1

[6] = Quantitative highthroughput screen to assess conditional lethalithy of SEM cells grown in Human Plasma-Like Medium with dialyzed fetal bovine serum (HPLM+ds) (AID 1963882); also: nearly all actives have a fitted effect of over 35% in size; as to Viability: series mostly up to about 46 µM
How it was run: as §1

[7] = Quantitative highthroughput screen to assess conditional lethalithy of SEM cells grown in RPMI1640 with unreated serum (RPMI+s) (AID 1963883); also: nearly all actives have a fitted effect of over 35% in size;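 as to Viability: 100% = DMSO wells and 0% = empty wells without cells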
How it was run: as §1

[8] = Quantitative highthroughput screen to assess conditional lethalithy of SEM cells grown in RPMI1640 with dialyzed fetal bovine serum (RPMI+ds) (AID 1963884); also: nearly all actives have a fitted effect of over 35% in size;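 as to Viability: series mostly up to about 46 µM; 100% = DMSO control wells and 0% = empty wells without cells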
How it was run: as §1

[9] = Cellular viability qHTS for adrenocortical cancer (ACC) cell line SW-13 (AID 1963989); conditions: SW-13 ACC cells viability, CellTiter-Glo, 48 h; activity (max response): stronger effect = lower value; also: nearly all actives have a fitted effect of over 65% in size;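 as to activity (max response): cells grown in serum-free medium with ITS supplement; % is scaled to controls: 0 for no effect and ±100 for the full control effect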
How it was run: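 48 h treatment, SW-13 in ITS/DMEM serum-free; doses up to 46 uM; readout CellTiter-Glo luminescence; curve fit four-parameter logistic.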

[10] = Cellular viability qHTS for adrenocortical cancer (ACC) cell line NCI-H295R (AID 1963990); also: nearly all actives have a fitted effect of over 60% in size
How it was run: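 Compound titrations (up to 46 uM final) are applied to NCI-H295R cultures for 48 h at 37C. Viable cell number is estimated by CellTiter-Glo signal, normalised to DMSO and doxorubicin controls.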

[11] = Quantitative highthroughput screen to assess conditional lethalithy of NOMO1 cells grown in Human Plasma-Like Medium with dialyzed fetal bovine serum (HPLM+ds) (AID 1963878); also: nearly all actives have a fitted effect of over 35% in size;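 as to Viability: 100% = DMSO wells and 0% = empty wells on each plate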
How it was run: as §1

[12] = Quantitative highthroughput screen to assess conditional lethalithy of P12 Ichikawa cells grown in RPMI1640 with untreated serum (RPMI+s) (AID 1963881); conditions: Potency: viability; also: nearly all actives have a fitted effect of over 35% in size;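 as to Viability: series mostly up to about 46 µM; 100% = DMSO wells and 0% = empty wells without cells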
How it was run: as §1
Potency is read from the fitted curve at half-maximal effect.

| Structure (SMILES) | Potency [1] | Potency [2] | Potency [3] | Potency [4] | Potency [5] | Potency [6] | Potency [7] | Potency [8] | activity (max response) [9] [%] | Potency [10] | Potency [11] | Potency [12] | Potency [9] |
| --- | --- | --- | --- | --- | --- | --- | --- | --- | --- | --- | --- | --- | --- |
| CC(C)(CO)[C@@H](O)C(=O)NCCC(=O)O | inactive | inactive | inactive | inactive | inactive | inactive | inactive | inactive | -17.7 | inactive |  |  |  |
| Cc1cc2c(F)c(Oc3ncnn4cc(OC[C@@H](C)O)c(C)c34)ccc2[nH]1 | 5.9 µM (active) | 9.34 µM (active) | inactive |  |  |  |  |  |  | inactive | inactive | 18.7 µM (active) |  |
| Cc1cn(CCN2CCN(c3ccccc3-c3cc(C#N)cc(C(=O)NCCCN4CCCC4)c3)CC2)c2ccccc12 | 3.72 µM (active) | 3.66 µM (active) and 3.32 µM (active) | 10.5 µM (active) | 8.31 µM (active) | 7.41 µM (active) | 6.6 µM (active) | 13.2 µM (active) |  |  | 5.62 µM (active) | 8.31 µM (active) | 8.31 µM (active) | 22.4 µM (active) |
| O=C(Nc1ccccc1-c1cn2c(CN3CCNCC3)csc2n1)c1cnc2ccccc2n1 | 9.2 µM (active) | 13 µM (active) | inactive |  |  | 18.7 µM (active) | 18.7 µM (active) | 13.2 µM (active) |  | 7.08 µM (active) | inactive | 26.4 µM (active) | 3.55 µM (active) |
| COc1cc(OC2CCN(C)CC2)ccc1Nc1ncc2c(n1)n(C1CCCC1)c(=O)n2C | 1.86 µM (active) | 2.95 µM (active) | 18.7 µM (active) |  | 20.9 µM (active) | 10.5 µM (active) | 11.8 µM (active) | 14.8 µM (active) |  | 15.8 µM (active) |  | 23.5 µM (active) | 25.1 µM (active) |
| O=C(O)c1ccc2c(c1)nc(Nc1cccc(Cl)c1)c1ccncc12 | 1.84 µM (active) and 1.32 µM (active) | 1.64 µM (active) and 1.66 µM (active) | 7.43 µM (active) |  | 5.9 µM (active) |  |  |  |  | 2.51 µM (active) | 4.69 µM (active) |  | 3.55 µM (active) |
| O=C1CCC[C@@H]2[C@H]3CCC[N+]4([O-])CCC[C@@H](CN12)[C@@H]34 (stereo not given in full) | inactive | inactive | 7.43 µM (active) | inactive | inactive | 6.62 µM (active) | 7.43 µM (active) |  | -8.5 | inactive | 5.9 µM (active) | inactive |  |
| COCCOc1nc(-c2ccc(Cl)c(Cl)c2)n(-c2ccc(NC(=O)CCl)cc2)n1 | 2.31 µM (active) | 1.48 µM (active) | inactive |  | inactive | inactive | inactive | inactive |  | 0.199 µM (active) | inactive | inactive | 4.47 µM (active) |
| C[C@H](NC(=O)Cc1cc(F)cc(F)c1)C(=O)N[C@H](C(=O)OC(C)(C)C)c1ccccc1 | inactive | 14.8 µM (active) | inactive |  | inactive | inactive | inactive | inactive | 3.52 |  | inactive | inactive |  |
| CC(C)C[C@@H](C(=O)N[C@H](C(=O)OC1CCCC1)c1ccccc1)[C@H](O)C(=O)NO | 0.372 µM (active) | 0.0742 µM (active) | 23.5 µM (active) | 20.9 µM (active) |  |  |  |  |  | 25.1 µM (active) |  |  |  |
| COc1cc2ncnc(-n3nc(-c4ccccn4)nc3N)c2cc1OC | 796 nM (active) and 1.48 µM (active) | 2.63 µM (active) | 23.5 µM (active) |  |  | 5.26 µM (active) | 1.32 µM (active) | 2.35 µM (active) | 10.9 | inactive | 20.9 µM (active) | 26.4 µM (active) |  |
| Clc1ccc(C(Cn2ccnc2)OCc2c(Cl)cccc2Cl)c(Cl)c1 (stereo not given) | 16.8 µM (active) and 8.33 µM (active) | 21.1 µM (active) and 8.33 µM (active) | inactive | inactive |  | inactive | inactive |  |  |  | inactive |  |  |
| O=C(O)C1CCCN(CCC=C(c2ccccc2)c2ccccc2)C1 (stereo not given) | inactive | inactive | inactive | inactive | inactive |  | inactive | inactive | -5.26 | inactive |  | inactive |  |
| CC(Oc1ccc(O)cc1)(P(=O)(O)O)P(=O)(O)O | inactive | inactive | 26.4 µM (active) |  |  |  |  |  | 1.35 | inactive | 13.2 µM (active) |  |  |
| NS(=O)(=O)c1cccc2c1C(=O)c1cccc(O)c1C2=O | 0.525 µM (active) | 0.468 µM (active) | 23.5 µM (active) | 26.4 µM (active) | 26.4 µM (active) | 6.62 µM (active) | 1.48 µM (active) | 0.372 µM (active) |  | 0.631 µM (active) | 20.9 µM (active) |  | 1.26 µM (active) |
